Source: PubChem BioAssay AID1508602 (The Scripps Research Institute Molecular Screening Center, 2020)
Values joined by “and” are separate entries in the source; they are usually repeats but may differ in a detail not shown here. Identical values can stand only once. About 6,800 (1%) of roughly 650,000 compounds were called active. The sample holds actives, similar compounds and a random draw of the others, so the mix is not that of the screen. No stated cut-off is given here; in the data, active means activation above about 4.9%; inactive means the rest. Where a structure was tested more than once in an assay, its records may differ in their call.

target: G-protein coupled receptor 151 (Homo sapiens) (UniProt Q8TDV0); experiment: activates the human receptor GPR151, primary screen, cell-based, PathHunter beta-arrestin, luminescence (AID 1508602); details: PathHunter beta-arrestin GPR151 cells, at 11.2 µM, stronger effect = higher value;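 further: 0% = median of compound wells and 100% = cells with positive control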
Sequence (Q8TDV0 whole entry, looked up): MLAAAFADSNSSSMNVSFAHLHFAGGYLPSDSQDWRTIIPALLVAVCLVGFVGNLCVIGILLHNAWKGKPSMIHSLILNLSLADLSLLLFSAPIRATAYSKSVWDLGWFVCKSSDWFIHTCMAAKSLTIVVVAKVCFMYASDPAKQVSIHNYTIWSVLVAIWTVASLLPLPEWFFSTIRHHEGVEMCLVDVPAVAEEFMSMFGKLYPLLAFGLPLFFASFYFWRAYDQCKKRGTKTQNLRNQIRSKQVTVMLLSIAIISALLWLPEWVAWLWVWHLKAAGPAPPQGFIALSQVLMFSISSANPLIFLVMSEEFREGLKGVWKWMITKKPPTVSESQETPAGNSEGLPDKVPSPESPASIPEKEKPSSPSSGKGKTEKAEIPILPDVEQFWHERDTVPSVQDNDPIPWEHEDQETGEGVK

Structure (SMILES)	activation
Cc1ccc2c(c1)N(C(=O)Cn1cc(-c3ccccc3)c(N(C)C)n1)CCO2	-0.0851% (inactive)
CC(C)(C)NC(=O)Cc1coc2ccc3ccccc3c12	5.9% (active)
C1CCC(Nc2nc3nonc3nc2NC2CCCCC2)CC1	-0.129% (inactive)
CCOC(=O)c1cc2c(=O)n3ccccc3nc2n(Cc2ccco2)c1=NC(=O)c1ccc(Cl)cc1	-0.357% (inactive)
CC(C)(C)CC(C)(C)c1ccc(OCC(=O)NNC(=O)c2ccccc2Cl)cc1	-0.581% (inactive)
CCOc1ccc(C2C(C(=O)Nc3ccc(C)c(F)c3)c3ccccc3C(=O)N2CCN2CCOCC2)cc1 (stereo not given)	-1.65% (inactive)
C=CCc1cc(C)ccc1OCCCn1ccnc1	2.6% (inactive)
CCOc1cc(C2C3=C(CCCC3=O)NC3=C2C(=O)CCC3)cc(Br)c1OCC	5.4% (active)
c1cnc(N2CCN(Cc3cccc4ccccc34)CC2)nc1	0.32% (inactive)
O=C(NCc1ccc2c(c1)OCO2)c1ccc(I)cc1	-1.11% (inactive)
O=C(CN(c1cccc([N+](=O)[O-])c1)S(=O)(=O)c1ccccc1)N1CCOCC1	0.197% (inactive)
O=C1Cc2cc(S(=O)(=O)Nc3ccc(C(F)(F)F)cc3)cc3c2N1CCC3	-0.781% (inactive)
COc1ccc2nc(/C(C#N)=C\c3c[nH]c4ccccc34)[nH]c2c1	-0.394% (inactive)
CC1(C)Oc2ccc(C(=O)N3CCOCC3)cc2N(CC(=O)Nc2ccccc2)C1=O	-0.343% (inactive)
CCCCCn1c(=S)[nH]c2cc(C(=O)NCc3ccc4c(c3)OCO4)ccc2c1=O	-1.93% (inactive)
O=C(CN1CCOCC1)Nc1ncc(Cc2cc(Cl)cc(Cl)c2)s1	-0.516% (inactive)
COc1ccccc1N=Cc1cccc(O)c1O	-0.891% (inactive)
O=c1[nH]c(=S)[nH]c(O)c1C=Nc1ccc(F)c(Cl)c1	5.26% (active)
CN(CC(=O)Nc1c(F)cccc1F)S(=O)(=O)c1ccc(Cl)cc1	0.4% (inactive)
O=C(Nc1ccncc1NC(=O)c1ccco1)c1ccco1	0.598% (inactive)
COc1ccc(OC)c(CNC(=O)c2cc3c(C)nc4ccccc4c3o2)c1	0.296% (inactive)
CN(C)c1cccc(Nc2nc3ccc(C(=O)Nc4ccc(N5CCOCC5)cc4)cc3s2)c1	-1.45% (inactive)
Cc1ccc(CNC(=O)CCCCCn2c(SCc3cc(=O)n4ccccc4n3)nc3ccsc3c2=O)cc1	1.39% (inactive)

Structure (SMILES)	activation
c1ccc(-c2ccccc2OCCCCNCCN2CCOCC2)cc1	0.194% (inactive)
CCOc1cccc(NC(=O)Cn2nc(-c3ccc4c(c3)OCCO4)ccc2=O)c1	8% (active)
COc1ccc(C(=O)NNC(=O)c2ccccc2[N+](=O)[O-])cc1OC	-0.216% (inactive)
CC(C)N(C(=O)CN(C)S(=O)(=O)c1cc(Cl)ccc1Cl)C(C)C	-0.725% (inactive)
CN1CCN(c2ccc(-c3nc4ccc(C(=O)NCc5ccccc5)cc4s3)cc2)CC1	-0.195% (inactive)
COc1ccc(-c2c(C)oc3cc(OC)ccc3c2=O)cc1	0.167% (inactive)
COP(=O)(OC)C(OC(=O)NC(=O)C(Cl)(Cl)Cl)c1ccccc1 (stereo not given)	0.583% (inactive)
O=C(NCc1ccc(Cl)cc1)C(=O)NC1CCCCCC1	1.92% (inactive)
O=[N+]([O-])c1ccc(-n2c(-c3ccccc3)nnc2-c2ccccc2)cc1	-0.192% (inactive)
COC(=O)CCCNC(=O)CC1C(=O)NCCN1Cc1ccc2ccccc2c1 (stereo not given)	-0.306% (inactive)
CC[n+]1cc(C)ccc1/C=C/c1ccc(N(C)C)cc1	5.25% (active)
CCCn1c(=O)c2c(nc3n(-c4ccc(C)cc4)c(C)c(C)n23)n(C)c1=O	3.26% (inactive)
CC(=O)Nc1ccc(NC(=O)/C=C\C(=O)O)cc1C	2.3% (inactive)
CCC(Cc1ccccc1)NC(=O)c1ccco1 (stereo not given)	0.495% (inactive)
O=C(CN1C(=O)CCC1=O)Nc1ccc(S(=O)(=O)N2CCOCC2)cc1	6.57% (active)
CCC(CC)C(=O)Nc1cccc(F)c1	4.27% (inactive)
Cc1ccc(/C(O)=C2\C(=O)C(=O)N(c3nnc(C)s3)C2c2cccc(Oc3ccccc3)c2)cc1 (stereo not given)	2.53% (inactive)
O=[N+]([O-])c1cccc(COC2=NS(=O)(=O)c3ccccc32)c1	0.739% (inactive)
CCOCCCNC(=O)NC1CCN(c2nc3ccccc3s2)CC1	5.41% (active)
CC(NC(=O)Nc1ccc(Br)cc1Br)(C(F)(F)F)C(F)(F)F	-0.154% (inactive)
COc1ccc(OC)c(NC(=O)Cn2c(=O)n(Cc3ccccc3)c(=O)c3ccccc32)c1	-0.558% (inactive)
CCOc1ccc(NC(=O)Nc2ccc(N(C)C(C)=O)cc2)cc1	6.4% (active)
COc1ccc(C2/C(=C(\O)c3ccc(F)cc3)C(=O)C(=O)N2CCCN2CCOCC2)cc1 (stereo not given)	1.83% (inactive)

Structure (SMILES)	activation
CCCn1ncc(CN2CCN(C3CCN(C(C)C)CC3)C(CCO)C2)c1C (stereo not given)	1.43% (inactive)
CC(C)N(CCNC(=O)c1cccc(-c2cccs2)n1)C(C)C	-1.28% (inactive)
CCOC(=O)N1CCC(N2CCC(CO)(CCOc3ccccc3)CC2)CC1	0.442% (inactive)
COc1ccccc1C1C(C(=O)Nc2ccc(F)cc2)=C(C)Nc2nc(CCCO)nn21 (stereo not given)	-0.0995% (inactive)
Cc1cc(=O)[nH]c(SCC(=O)Nc2ccccn2)n1	0.382% (inactive)
Cc1cc2c(cc1C)NC(CC(=O)Nc1ccc(Cl)cc1Cl)C(=O)N2 (stereo not given)	-1.58% (inactive)
CSc1ccc2nc(NC(=O)c3ccccc3Cl)sc2c1	-0.347% (inactive)
CCN1CCN(C(C)C(=O)Nc2cc(C)on2)CC1 (stereo not given)	-5.25% (inactive)
CCc1ccc(-c2oc(C)c(C)[n+]2[O-])cc1	-2.56% (inactive)
CCCc1cc2c(=O)c(-c3ccc4c(c3)OCO4)coc2cc1O	0.792% (inactive)
Cc1ccc[n+](-c2ncnc(N)c2[N+](=O)[O-])c1	6.28% (active)
COc1ccc(CCN(C(C)=O)C2CC(=O)N(c3ccc(Cl)cc3)C2=O)cc1 (stereo not given)	2.31% (inactive)
O=C(O)CC(NS(=O)(=O)Cc1ccccc1)c1ccc(F)cc1 (stereo not given)	1.1% (inactive)
CCOc1ccc(NC(=O)CN2CCN(CC(N)=O)CC2)cc1	0.536% (inactive)
C[C@H]1Cc2c(COc3ccccc3)nc3c(c2CO1)CN(C(=O)NCc1ccco1)CC3	8.56% (active)
Cc1ccc(CSCc2nnc(SCC(=O)Nc3nccs3)n2C)cc1	0.977% (inactive)
COc1ccccc1NC(=O)c1c(NCc2cccs2)sc2c1CCCC2	1.25% (inactive)
CCC(=O)N(CCC(Cc1ccccc1)c1ccc2c(c1)OCO2)Cc1ccc(OC(C)C)cc1 (stereo not given)	6.12% (active)
O=C(NNS(=O)(=O)c1ccc2ccccc2c1)Nc1ccc(F)cc1F	-1.26% (inactive)
CCCCCCOC(=O)c1ccc(-c2ccc(-c3ccc(C(=O)OCCCCCC)cc3)cc2)cc1	-1.7% (inactive)
CCOc1ccc(C2=C(C(=O)CC)Sc3nnc(CC)n3N2C(=O)CC)cc1	-0.342% (inactive)
COc1ccc(NC(=O)/C(C#N)=C/c2ccccc2[N+](=O)[O-])cc1	0.536% (inactive)
COc1ccc(OC)c(C2=NOC(C(=O)Nc3cccc(O)c3)C2)c1 (stereo not given)	1.6% (inactive)

Structure (SMILES)	activation
CC(=O)Nc1ccc(NC(=O)c2ccc3nc(Br)sc3c2)cc1	6.16% (active)
Nc1cc(=O)nc(SCC(=O)Nc2nccs2)n1-c1ccc(F)cc1	5.12% (active)
CC(C)CC(C(=O)Nc1cccc([N+](=O)[O-])c1)N1C(=O)c2ccccc2C1=O (stereo not given)	15.7% (active)
Cc1cc(C)c(/C=C2\C(=O)Nc3ccccc32)[nH]1	-2.18% (inactive) and 5.18% (active)
CC1=C(C(=O)N2CCOCC2)C(c2ccc(Cl)cc2)C2=C(CC(C)(C)CC2=O)N1 (stereo not given)	0.141% (inactive)
CCCn1ncc(CN2CCCC(N3CCC(CO)CC3)C2)c1C (stereo not given)	6.31% (active)
CC(C)(C)c1ccc(OCCCCNCCO)cc1	0.146% (inactive)
O=C(O)/C=C/c1ccccc1Cl	5.27% (active)
CC1(C)CC(=O)c2cc(C(=O)Nc3cccc(F)c3)c(=O)n(-c3ccccc3)c2C1	0.451% (inactive)
CCc1ccc(-n2c(C)c(C)n3c4c(=O)n(CC)c(=O)n(C)c4nc23)cc1	5.92% (active)
COc1ccc(CCNC(=O)c2ccccc2C(=O)O)cc1OC	-1.14% (inactive)
COc1ccc(C2=NN(C(=O)c3ccccc3Cl)C(c3cccc(OC)c3OC)C2)cc1OC (stereo not given)	-0.321% (inactive)
CCOc1ccc(CN2CCN(Cc3ccc4cc(F)ccc4n3)CC2CCO)cc1 (stereo not given)	-0.448% (inactive)
CCN1C(=O)CC(C(=O)OC)C12CCN(Cc1ccc(OC)c(OC)c1)CC2 (stereo not given)	2.97% (inactive)
COc1ccc2cc(C#N)c(SC)nc2c1	0.673% (inactive)
O=C(COc1ccc(Cl)cc1)Nc1ccc(F)c(F)c1	0.102% (inactive)
O=C(NCCc1ccccc1)C(=O)NCCC1CCCCC1	-1.51% (inactive)
Cc1nn(C)c(C)c1-c1nc2c(NCCO)ncnc2n1C(C)C	-0.731% (inactive)
COc1ccc(NC(=O)c2cc(S(=O)(=O)N3CCCCC3)ccc2F)cc1	-0.423% (inactive)
COc1ccc(C2(C(=O)Nc3ccc(C(=O)NCc4ccccc4)cc3)CCOCC2)cc1	0.34% (inactive)
CCN(CC)C(=O)C1CCCN(c2cc(N)nc(N)n2)C1 (stereo not given)	6.79% (active)
